CD40 NFkB inh: CD40 pathway inhibition in BL2 cells; BL2 NF-kB luciferase reporter, CD40L-induced, 4 h; inhibition, % at 10 µM; 83,000 compounds, 0.94% hits;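 active = mean inhibition of at least 50% with a set share of replicates also reaching that level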
Numbers stand for hits; . = inactive; ! = repeats disagree; [ ] = remark or other dose. The entries come from a sample that favours hits as a whole.

SMILES	CD40 NFkB inh
Cc1nnc(NC(=O)c2ccc(-c3ccc(Cl)cc3)o2)s1	.
O=C(O)C1CC2C3CC(C(=O)O)C(C3)C2C1 (stereo not given)	.
O=C(OCc1ccccc1)C1CCCN1C(=O)c1cccs1 (stereo not given)	.
NC(=O)C(CCCCN1CCCCC1)(c1ccccc1)c1ccccc1	.
Cc1cc(S(=O)(=O)c2ccc(Cl)cc2)nc(S(=O)(=O)c2ccc(Cl)cc2)c1C#N	112.3
CC(NC(=O)CN(C)S(=O)(=O)c1cnc[nH]1)c1ccccc1 (stereo not given)	.
CC(C)NC(=O)N1[C@H](C#N)[C@H](c2ccc(C#CC3CCCCC3)cc2)[C@@H]1CO	.
Cc1ccc(S(=O)(=O)N2CC[C@H]3[C@H](CO)Nc4ccc(-c5ccc(C#N)cc5)cc4[C@H]32)cc1	.
O=C(Nc1nc2ccc(F)cc2s1)C1CC(=O)N(c2ccc3c(c2)OCCO3)C1 (stereo not given)	.
Cc1nnc(SCC(=O)Nc2cc(S(=O)(=O)N3CCOCC3)ccc2C)s1	.
Cc1cnc(NC(=O)c2cc3c(s2)CCCC3)s1	65
Cc1ccc(NC(=O)CNC(=O)c2ccc(C)s2)nc1	.
CC(C)(C)n1ncc2c(=O)n(CC(=O)OCc3ccccc3)cnc21	98.3
O=C(CN1C(=O)NC(c2ccccc2)(c2ccccc2)C1=O)Nc1cccnc1Cl	.
O=C(NC1CC(=O)N(c2ccc(Cl)cc2)C1)C1CC1 (stereo not given)	.
CCN(Cc1cc(=O)[nH]c2ccccc12)C(=O)C(C)C	.
CN(CC(=O)N1CCN(C2CCCCC2)CC1)S(=O)(=O)c1cccc2nsnc12	.
Cn1c(=O)c2c(nc(N3CCOCC3)n2CCc2ccccc2)n(C)c1=O	.
COC(=O)c1ccc(N)cc1O	.
O=C(c1ccc(F)cc1)N1C[C@@H]2[C@H](c3ccccc31)[C@@H](CO)N2C(=O)c1ccccc1	.
COc1ccc(NC(=O)N2C[C@H](O)COC[C@@H]3O[C@H](CC(=O)N4CCCCC4)CC[C@H]32)cc1	.
CN(C)c1ccc(NC(=O)c2cnsn2)cc1	65
OCCOCCN1CCN(C(c2ccccc2)c2ccc(Cl)cc2)CC1 (stereo not given)	.
O=C(COc1ccc2c(c1)OCO2)Nc1ccc(Cl)cn1	.
COc1ccc(C(C)(C)C)cc1NC(=O)COc1ccc(-c2nnco2)cc1	.
SMILES	CD40 NFkB inh
CC(C)(C)OC(=O)CC(S(=O)(=O)c1ccccc1)S(=O)(=O)c1ccccc1	67
COc1ccc(S(=O)(=O)N(C)C[C@H]2OCCCC[C@@H](C)Oc3ccc(NC(=O)Nc4ccc(F)cc4)cc3C(=O)N([C@H](C)CO)C[C@@H]2C)cc1	.
CC(C)NC(=O)N1CC(=O)N2[C@H](CO)[C@@H](c3ccc(/C=C/c4ccccc4)cc3)[C@H]2C1	52.9[25 µM]
Cc1cc(C(C)(C)C)oc1C(=O)O	.
C[C@@H]1CN([C@@H](C)CO)C(=O)c2cc(NS(=O)(=O)c3ccc(F)cc3)ccc2O[C@H]1CN(C)C(=O)Nc1ccccc1	.
CN(C)C(=O)C[C@H]1CC[C@H]2[C@@H](COc3ccc(NC(=O)C4CCCC4)cc3C(=O)N2C)O1	.
C[C@@H]1CN([C@@H](C)CO)C(=O)Cc2cc(NC(=O)Cc3cn(C)c4ccccc34)ccc2O[C@H]1CN(C)Cc1ccc(C(F)(F)F)cc1	66.0[25 µM]
C[C@@H]1CN([C@@H](C)CO)C(=O)Cc2cc(NC(=O)Cc3cn(C)c4ccccc34)ccc2O[C@@H]1CN(C)C(=O)Nc1ccccc1	.
Cn1cc(C(=O)c2ccccc2)cc1-c1nc2ccccc2n1C	.
CC(C)Nc1nc(Nc2ccc(C(N)=O)cc2)c2sccc2n1	.
O=C(N1CCOCC1)N1CCN(S(=O)(=O)c2ccc(Cl)cc2)C1	.
CNC(=O)c1cc2c(s1)CCCCCC2	.
N#C[C@H]1[C@@H](c2ccc(C#CC3CCCCC3)cc2)[C@H](CO)N1C(=O)Nc1ccc(F)cc1	55[25 µM]
CCCCCCN1Cc2ccccc2C1	.
Cc1cccc(NC(=O)COc2ccc3c(c2)CCC3)n1	.
CCOC(=O)N1CCN(C(=O)CNS(=O)(=O)c2cccs2)CC1	.
Cc1cc(C)nc(NNS(=O)(=O)c2ccc(Cl)cc2)n1	.
CC(C)(C)n1ncc2c(=O)n(CC(=O)c3ccccc3)cnc21	.
C[C@H](CO)N1C[C@H](C)[C@H](CN(C)C(=O)Nc2cccc(Cl)c2Cl)OCc2ccccc2-c2c(n(C)c3ccccc23)C1=O	65[25 µM]
CCCNC(=O)N1[C@H](CO)[C@H](c2ccc(-c3cccc(OC)c3)cc2)[C@@H]1C#N	67.9[25 µM]
O=C(Nc1ccc(F)c([N+](=O)[O-])c1)c1cccs1	.
COCC(=O)N1[C@H](CO)[C@@H](c2ccccc2)[C@H]1CN(C)C(=O)c1cccnc1	.
CCOC(=O)C1CCCN(CCC(C)c2ccccc2)C1 (stereo not given)	.
O=C(NNC(=O)c1ccncc1)Nc1ccc(Cl)cc1	.
CCOC(=O)c1c(C)c(C(=O)N2CCN(c3ccccc3)CC2)c(C)n1C	.
SMILES	CD40 NFkB inh
CN(C)c1ncnc(N(C)C)c1[N+](=O)[O-]	.
Cc1onc(-c2ccccc2Cl)c1-c1nc(-c2ccncc2)no1	.
O=S(=O)(Nc1cccnc1)c1ccc2c(c1)OCCO2	.
O=C(/C=C/c1ccccc1)CC(O)(c1ccccc1)C(F)(F)F (stereo not given)	.
C=CC[n+]1c(/C=C2\C=Cc3cc(C)ccc3N2CC)ccc2ccccc21	65
Cn1cnc(CCNC(=O)C[C@H]2CC[C@@H]3[C@H](COC[C@@H](O)CN3C(=O)Nc3ccc(C(F)(F)F)cc3)O2)c1	.
O=c1[nH]c2cc3c(cc2cc1CN(Cc1cccnc1)C(=S)NCc1ccco1)OCO3	.
CCc1c(C(=O)N/N=C/c2cccs2)nnn1-c1nonc1N	.
Nc1ccc2nc[nH]c2c1	.
Cc1cc(N2CCN(C)CC2)ccc1NC(=O)c1ccc(-c2ccc(Cl)cc2)o1	63.5
C[C@@H]1CN([C@H](C)CO)C(=O)c2ccccc2-c2ccccc2CO[C@H]1CN(C)C(=O)[C@H](Cc1ccccc1)N(C)C	.
CC(C)CNC1CCS(=O)(=O)C1 (stereo not given)	.
CCOc1ccc(CNCCCSc2ncccn2)cc1	.
CN(C)CC(=O)N1[C@@H]2c3ccc(-c4cccc(F)c4)c(=O)n3C[C@@H]2[C@@H](CO)[C@@H]1C(=O)NC1CCC1	.
CN1CCC(N(C)C(=S)Nc2ccc(F)cc2)CC1	.
C[C@H]1CN([C@@H](C)CO)C(=O)c2cccc(NS(=O)(=O)c3ccc(Cl)cc3)c2O[C@@H]1CN(C)Cc1ccc(C(=O)Nc2ccccc2N)cc1	.
Cc1cc(OCC(=O)OCC(=O)NCc2ccco2)ccc1Cl	31
O=C1CCC(C(=O)OCC(=O)c2ccccc2)N1 (stereo not given)	.
N#C[C@@H]1[C@H](c2ccc(C#Cc3ccccc3F)cc2)[C@H](CO)N1C(=O)C1CC1	.
Cc1ccccc1S(=O)(=O)N1[C@H](C#N)[C@H](c2ccc(C#CC3CCCC3)cc2)[C@H]1CO	40.0
O=C(Nc1nccs1)C1CC(=O)N(c2ccc(F)cc2)C1 (stereo not given)	.
COC(=O)N1CCCc2cc(C)ccc21	.
COc1ccc(C(=O)Nc2ccc(C(=O)c3ccccc3)cc2)cc1	.

Assay outcomes deposited in PubChem by Broad Institute.
